Measured values reported in PubChem BioAssay (Tox21).
Records with an inconclusive call do not appear. Active and inactive are the calls of the source. Unless noted, calls follow the shape of the full dose curve. Non-standard residues stand in square brackets, D forms with d. Residues, ends and D or L forms follow the SMILES beside them. *: point of attachment. Sta = CC(C)C[C@H](N)[C@@H](O)CC(=O)O; Isovaleryl = CC(C)CC(=O)*

tested on: not listed separately; assay: qHTS assay to identify small molecule agonists or antagonists of the thyroid stimulating hormone receptor (TSHR) signaling pathway - wild type cell line counter screen (AID 1259384); conditions: HEK293 wild type, cAMP HTRF counter-screen, active compounds read high; series mostly up to 92.4 µM; cAMP activity change: at the top concentration
Outline: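 Counter screen in untransfected Hek293: compounds (15-point titration, triplicate) plus phosphodiesterase inhibitor Ro20-1724 added after 18 h plating; 30 min RT. Intracellular cAMP via competitive d2/cryptate immunoassay, 1 h incubation.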
% is scaled to controls: 0 for no effect and ±100 for the full control effect.

| Structure (SMILES) | cAMP activity change |
| --- | --- |
| Cc1ccc(O)c(C(=O)c2ccccc2)c1 | 0.928% (inactive) |
| C=CCN1CCc2nc(N)sc2CC1 | 0.554% [at 42.5 µM] (inactive) |
| CSC(=O)c1cccc2nnsc12 | 4.49% (inactive) |
| COC(=O)c1cc(Cl)c(NC(C)=O)cc1OC | 6.64% [at 42.5 µM] (inactive) |
| Cc1ccc2ccccc2n1 | 2.8% (inactive) |
| CCCCCC(=O)CC | -4.1% (inactive) |
| CCCOc1ccc(C(=O)OCCN(CC)CC)cc1N | -5.38% [at 42.5 µM] (inactive) |
| O=c1c(O)c(O)c1=O | 1.71% (inactive) |
| CC(C)OCCO | 2.52% (inactive) |
| C[n+]1ccccc1/C=N/O | -7.05% [at 42.5 µM] (inactive) |
| CCCCCCCCC1CO1 (centres undefined) | 2.65% (inactive) |
| O=C(c1ccccc1)c1cccc(O)c1 | -0.253% (inactive) |
| CC(C)C(C)C | -1.34% (inactive) |
| CC1(C)CC(N)CC(C)(C)N1 | -0.73% (inactive) |
| CCCC[O][Al]([O]CCCC)[O]CCCC | 2.04% (inactive) |
| N=C(N)N1CCc2ccccc2C1 | 4.39% [at 8.39 µM] (inactive) |
| O=C1CC2(CCCC2)CC(=O)N1CCNCC1COc2ccccc2O1 (centres undefined) | 0.778% [at 42.5 µM] (inactive) |
| CC(C)OC(=O)C(C(=O)OC(C)C)=C1SC=CS1 | 2.25% [at 42.5 µM] (inactive) |
| CCC(C)c1nccnc1OC (centres undefined) | 1.65% (inactive) |

| Structure (SMILES) | cAMP activity change |
| --- | --- |
| CC(=O)OC/C=C(/C)CCC=C(C)C | -0.0471% (inactive) |
| CCCCCCCCCCCCCCCC/C=C/C1CC(=O)OC1=O (centres undefined) | 0.926% [at 42.5 µM] (inactive) |
| CCCC(=O)OC | 3.13% (inactive) |
| COC(=O)C(c1ccccc1Cl)N1CCc2sccc2C1 (centres undefined) | -6.62% [at 42.5 µM] (inactive) |
| CCN(CC)CC(=O)Oc1ccc(NC(C)=O)cc1 | 8.49% [at 42.5 µM] (inactive) |
| CC(C)CC(=O)N[C@H](C(=O)N[C@H](C(=O)N[C@@H](CC(C)C)[C@@H](O)CC(=O)N[C@@H](C)C(=O)N[C@@H](CC(C)C)[C@@H](O)CC(=O)O)C(C)C)C(C)C (Isovaleryl-VV[Sta]A[Sta]-OH) | 2.31% [at 42.5 µM] (inactive) |
| Cc1cc(N)no1 | 4.61% (inactive) |
| CC(=O)Nc1ccc(OCCOCCOc2ccc(NC(C)=O)cc2)cc1 | -2.82% [at 42.5 µM] (inactive) |
| CC(C)(Sc1cc(C(C)(C)C)c(O)c(C(C)(C)C)c1)Sc1cc(C(C)(C)C)c(O)c(C(C)(C)C)c1 | -0.265% [at 42.5 µM] (inactive) |
| O=C1Nc2ccccc2C1=O | -0.707% (inactive) |
| N=C(N)S(=O)O | -2.07% (inactive) |
| CCCC(C)C(O)CC (centres undefined) | -0.14% (inactive) |
| O=C(O)CCCCCCCCCC(=O)O | -0.238% (inactive) |
| NC[C@H]1O[C@H](O[C@H]2[C@H](O)[C@@H](O[C@H]3O[C@H](CO)[C@@H](O)[C@H](N)[C@H]3O)[C@H](N)C[C@@H]2N)[C@H](N)[C@@H](O)[C@@H]1O | 2.25% [at 18.9 µM] (inactive) |
| Cc1nnc(C(=O)NC(C)(C)c2nc(C(=O)NCc3ccc(F)cc3)c(O)c(=O)n2C)o1 | -0.109% [at 42.5 µM] (inactive) |
| CC/C=C\CCOC(=O)c1ccccc1 | 2.4% (inactive) |
| C=CCCCCCCCCCCCCCC | 3.16% [at 18.9 µM] (inactive) |
| CC12CCCC=C1C(=O)OC2=O (centres undefined) | 0.983% (inactive) |
| CCCCN1C(=O)c2ccccc2C1=O | 2.64% (inactive) |

target: Thyrotropin receptor (Homo sapiens) (UniProt P16473); assay: qHTS assay to identify small molecule antagonists of the thyroid stimulating hormone receptor (TSHR) signaling pathway (AID 1259385); conditions: TSHR-HEK293 cAMP HTRF, TSH-stimulated antagonist mode; series mostly up to 92.4 µM; activity change, negative = inhibition: at the top concentration; also: nearly all actives have a fitted effect of over 20% in size
Sequence (P16473 whole entry, looked up): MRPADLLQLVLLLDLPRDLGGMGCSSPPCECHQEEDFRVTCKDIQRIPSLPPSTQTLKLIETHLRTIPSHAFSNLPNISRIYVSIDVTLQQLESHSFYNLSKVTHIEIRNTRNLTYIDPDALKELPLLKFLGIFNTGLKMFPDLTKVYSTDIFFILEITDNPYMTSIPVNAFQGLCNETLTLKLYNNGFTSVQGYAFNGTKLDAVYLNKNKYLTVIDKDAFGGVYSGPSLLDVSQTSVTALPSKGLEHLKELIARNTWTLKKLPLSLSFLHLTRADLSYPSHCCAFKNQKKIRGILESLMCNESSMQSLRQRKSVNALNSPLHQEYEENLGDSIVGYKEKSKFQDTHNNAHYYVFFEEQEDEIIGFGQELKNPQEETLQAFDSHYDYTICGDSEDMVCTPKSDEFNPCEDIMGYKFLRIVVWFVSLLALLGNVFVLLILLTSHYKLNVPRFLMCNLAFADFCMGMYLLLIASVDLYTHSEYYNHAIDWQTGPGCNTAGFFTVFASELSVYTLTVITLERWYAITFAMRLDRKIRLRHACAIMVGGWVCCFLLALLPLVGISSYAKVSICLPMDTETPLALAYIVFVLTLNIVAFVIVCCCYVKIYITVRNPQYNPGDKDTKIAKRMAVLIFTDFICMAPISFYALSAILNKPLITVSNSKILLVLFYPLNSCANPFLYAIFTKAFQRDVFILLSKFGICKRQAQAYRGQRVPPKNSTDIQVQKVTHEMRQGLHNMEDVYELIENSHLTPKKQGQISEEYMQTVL
Outline: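 Antagonist mode: compound-treated TSHR-expressing HEK293 cells were stimulated with 1.5 ng/mL TSH (final) in presence of Ro20-1724 for 30 min at RT. HTRF cAMP detection after 1 h; each compound tested at 15 concentrations, triplicate.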

| Structure (SMILES) | activity change, negative = inhibition |
| --- | --- |
| C=CCN1CCc2nc(N)sc2CC1 | 0.0146% [at 42.5 µM] (inactive) |
| CSC(=O)c1cccc2nnsc12 | 0.0804% (inactive) |
| Cc1ccc2ccccc2n1 | 0.824% (inactive) |
| CCCCCC(=O)CC | -0.247% (inactive) |
| CCCOc1ccc(C(=O)OCCN(CC)CC)cc1N | 1.27% [at 42.5 µM] (inactive) |
| O=c1c(O)c(O)c1=O | 0.451% (inactive) |
| CC(C)OCCO | 2.43% (inactive) |
| O=C(c1ccccc1)c1cccc(O)c1 | 6.88% (inactive) |
| CC1(C)CC(N)CC(C)(C)N1 | -4.46% (inactive) |
| CCCC[O][Al]([O]CCCC)[O]CCCC | -0.226% (inactive) |
| N=C(N)N1CCc2ccccc2C1 | 0.0098% [at 8.39 µM] (inactive) |
| O=C1CC2(CCCC2)CC(=O)N1CCNCC1COc2ccccc2O1 (centres undefined) | 0.35% [at 42.5 µM] (inactive) |
| CC(C)OC(=O)C(C(=O)OC(C)C)=C1SC=CS1 | -12% [at 42.5 µM] (inactive) |
| CCC(C)c1nccnc1OC (centres undefined) | -0.33% (inactive) |
| CCCCCCCCCCCCCCCC/C=C/C1CC(=O)OC1=O (centres undefined) | -1.49% [at 42.5 µM] (inactive) |
| COC(=O)C(c1ccccc1Cl)N1CCc2sccc2C1 (centres undefined) | 2.15% [at 42.5 µM] (inactive) |
| O=C1Nc2ccccc2C1=O | -2.1% (inactive) |
| N=C(N)S(=O)O | 0.513% (inactive) |
| CCCC(C)C(O)CC (centres undefined) | -0.22% (inactive) |
| NC[C@H]1O[C@H](O[C@H]2[C@H](O)[C@@H](O[C@H]3O[C@H](CO)[C@@H](O)[C@H](N)[C@H]3O)[C@H](N)C[C@@H]2N)[C@H](N)[C@@H](O)[C@@H]1O | 4.59% [at 19 µM] (inactive) |
| Cc1nnc(C(=O)NC(C)(C)c2nc(C(=O)NCc3ccc(F)cc3)c(O)c(=O)n2C)o1 | -1.12% [at 42.5 µM] (inactive) |
| CC/C=C\CCOC(=O)c1ccccc1 | -7.12% (inactive) |
| C=CCCCCCCCCCCCCCC | 0.749% [at 19 µM] (inactive) |
| CC12CCCC=C1C(=O)OC2=O (centres undefined) | 2.86% (inactive) |

tested on: not listed separately; assay: qHTS assay to identify small molecule agonists of the estrogen receptor alpha (ER-alpha) signaling pathway in the presence of an antagonist - cell viability counter screen (AID 1259386; active = well fitted cell-killing curve with a large enough effect in the repeat runs;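 also: cells exposed to compounds for 22 h at 37 °C before the viability read; nearly all actives have a fitted effect of over 30% in size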); conditions: VM7Luc4E2 viability, CellTiter-Fluor fluorescence, 22 h; series mostly up to 92.4 µM; activity change, negative = cytotoxicity: at the top concentration
Outline: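 Using estrogen-depleted VM7Luc4E2 cells, the 15-concentration compound series was applied together with 10.0nM ICI-182,780 and incubated 22hr at 37C/5% CO2. Cell viability was then scored by CellTiter-Fluor.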

| Structure (SMILES) | activity change, negative = cytotoxicity |
| --- | --- |
| Cc1ccc(O)c(C(=O)c2ccccc2)c1 | 1.8% (inactive) |
| C=CCN1CCc2nc(N)sc2CC1 | 2.24% [at 42.5 µM] (inactive) |
| CSC(=O)c1cccc2nnsc12 | -0.186% (inactive) |
| COC(=O)c1cc(Cl)c(NC(C)=O)cc1OC | 4.12% [at 42.5 µM] (inactive) |
| Cc1ccc2ccccc2n1 | 4.72% (inactive) |
| CCCCCC(=O)CC | -0.243% (inactive) |
| CCCOc1ccc(C(=O)OCCN(CC)CC)cc1N | -1.8% [at 42.5 µM] (inactive) |
| O=c1c(O)c(O)c1=O | -0.221% (inactive) |
| CC(C)OCCO | 1.57% (inactive) |
| C[n+]1ccccc1/C=N/O | 0.847% [at 42.5 µM] (inactive) |
| CCCCCCCCC1CO1 (centres undefined) | 1.29% (inactive) |
| O=C(c1ccccc1)c1cccc(O)c1 | 0.666% (inactive) |
| CC(C)C(C)C | 0.808% (inactive) |
| CCCC[O][Al]([O]CCCC)[O]CCCC | 3.77% (inactive) |
| N=C(N)N1CCc2ccccc2C1 | -0.402% [at 8.39 µM] (inactive) |
| O=C1CC2(CCCC2)CC(=O)N1CCNCC1COc2ccccc2O1 (centres undefined) | 1.51% [at 42.5 µM] (inactive) |
| CC(C)OC(=O)C(C(=O)OC(C)C)=C1SC=CS1 | 0.616% [at 42.5 µM] (inactive) |
| CCC(C)c1nccnc1OC (centres undefined) | 6.76% (inactive) |
| CC(=O)OC/C=C(/C)CCC=C(C)C | 0.592% (inactive) |

| Structure (SMILES) | activity change, negative = cytotoxicity |
| --- | --- |
| CCCCCCCCCCCCCCCC/C=C/C1CC(=O)OC1=O (centres undefined) | 1.76% [at 42.5 µM] (inactive) |
| CCCC(=O)OC | 1.79% (inactive) |
| COC(=O)C(c1ccccc1Cl)N1CCc2sccc2C1 (centres undefined) | 0.0399% [at 42.5 µM] (inactive) |
| CCN(CC)CC(=O)Oc1ccc(NC(C)=O)cc1 | 4.84% [at 42.5 µM] (inactive) |
| CC(C)CC(=O)N[C@H](C(=O)N[C@H](C(=O)N[C@@H](CC(C)C)[C@@H](O)CC(=O)N[C@@H](C)C(=O)N[C@@H](CC(C)C)[C@@H](O)CC(=O)O)C(C)C)C(C)C (Isovaleryl-VV[Sta]A[Sta]-OH) | 0.87% [at 42.5 µM] (inactive) |
| Cc1cc(N)no1 | 3.07% (inactive) |
| CC(=O)Nc1ccc(OCCOCCOc2ccc(NC(C)=O)cc2)cc1 | 3.4% [at 42.5 µM] (inactive) |
| CC(C)(Sc1cc(C(C)(C)C)c(O)c(C(C)(C)C)c1)Sc1cc(C(C)(C)C)c(O)c(C(C)(C)C)c1 | -0.741% [at 42.5 µM] (inactive) |
| O=C1Nc2ccccc2C1=O | 0.0446% (inactive) |
| N=C(N)S(=O)O | -3.5% (inactive) |
| CCCC(C)C(O)CC (centres undefined) | -1.27% (inactive) |
| O=C(O)CCCCCCCCCC(=O)O | 0.393% (inactive) |
| NC[C@H]1O[C@H](O[C@H]2[C@H](O)[C@@H](O[C@H]3O[C@H](CO)[C@@H](O)[C@H](N)[C@H]3O)[C@H](N)C[C@@H]2N)[C@H](N)[C@@H](O)[C@@H]1O | 10% [at 19 µM] (inactive) |
| Cc1nnc(C(=O)NC(C)(C)c2nc(C(=O)NCc3ccc(F)cc3)c(O)c(=O)n2C)o1 | 2.93% [at 42.5 µM] (inactive) |
| CC/C=C\CCOC(=O)c1ccccc1 | -4.79% (inactive) |
| C=CCCCCCCCCCCCCCC | 1.42% [at 19 µM] (inactive) |
| CC12CCCC=C1C(=O)OC2=O (centres undefined) | 3.37% (inactive) |
| CCCCN1C(=O)c2ccccc2C1=O | -2.83% (inactive) |
